D2 PAM-1 = Beta-Arrestin HTS for Positive Allosteric Modulators of the Human D2 Dopamine Receptor: Potentiators | AID 624464, 2012 | D(2) dopamine receptor (Homo sapiens), P14416 | potentiation, % (concentration not given with the values) | 0.23% of 360,000 active | DiscoveRx D2 beta-arrestin cells, luminescence, 90 min; 100% = 57 uM dopamine signal; in the data active = potentiation above about 50%; inconclusive = mostly about 30% to 49%
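D2 cells co-treated with compound plus 50 nM dopamine (EC20) for 90 min at 37 deg C to detect potentiation. Beta-arrestin recruitment was read as enzyme-fragment luminescence after 1 h at ambient temperature. Full response was set by 57 uM dopamine.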
D2 antagonist = HTS Assay for Allosteric Antagonists of the Human D2 Dopamine Receptor: Primary Screen for Antagonists; D(2) dopamine receptor (Homo sapiens), P14416; inhibition, % at 10 µM; HEK293 TREx D2 cells, calcium flux, dopamine EC80; 2% of 340,000 active; in the data active = inhibition above about 30%; inactive = below that, where a call was filed; also: 0% is about no effect
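Read-out: kinetic calcium fluorescence (1 cycle/s) in inducible HEK293 T-REx D2 cells after an EC80 dopamine addition that followed 180 s compound preincubation. Loss of the dopamine response indicates antagonism.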
D2 ag-1 = HTS Assay for Allosteric Agonists of the Human D2 Dopamine Receptor: Primary Screen for Agonists; D(2) dopamine receptor (Homo sapiens), P14416; HEK293 T-REx D2 cells, calcium flux agonist mode; activation, % at 2 µM; 0.53% of 340,000 active;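 active = activation over 3 SD above normal in the single-dose calcium agonist read, cut at about 30% in these data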; also: 0% is about no effect
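In this primary screen, compounds producing a positive calcium signal within 180 s of addition to tetracycline-induced, force-coupled HEK293 Trex D2 cells are flagged; cells are dye-loaded with a no-wash calcium kit beforehand.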
D2 PAM-2 = HTS Assay for Positive Allosteric Modulators of the Human D2 Dopamine Receptor: Primary Screen for Potentiators; 0.34% of 340,000 active; potentiation, % at 10 µM; HEK293 T-REx D2, calcium flux, EC20 dopamine potentiation; D(2) dopamine receptor (Homo sapiens), P14416;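 active = potentiation over 3 SD above the plate norm, cut at about 30% in these data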; also: 0% is about no effect
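Primary screen. Calcium kinetics in induced HEK293 T-REx D2 cells: compound pre-addition 180 s, EC20 dopamine, 180 s more.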
D2 ag-2 = Beta-Arrestin HTS for Positive Allosteric Modulators of the Human D2 Dopamine Receptor: Agonists; activation, % (concentration not given with the values); 0.084% of 360,000 active; DiscoveRx PathHunter D2 beta-arrestin, luminescence, 90 min; 100% = 57 uM dopamine signal; D(2) dopamine receptor (Homo sapiens), P14416; in the data active = activation above about 40%; inconclusive = between about 15% and that limit
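DiscoveRx PathHunter D2 beta-arrestin cells (2,100/well) attached overnight, then compound-stimulated 90 min at 37 C in HBSS/10 mM HEPES/0.1% Tween-20 buffer; beta-galactosidase complementation read by luminescence after 1 h at ambient temperature. Dopamine 57 uM final (EC100) as control.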
D3 arrestin ag = qHTS of D3 Dopamine Receptor Agonist: D3 Dopamine Receptor B-arrestin Agonist Confirmatory Assay; shares compounds with D2 ag-1; DiscoveRx D3 beta-arrestin cells, luminescence, 90 min; Potency, µM (doses to about 76.9 µM), for inactives: top-dose activation, most hits filed as activators; 4% of 2,300 active;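 also: potency is read from the fitted curve at half-maximal effect; 100% = dopamine control response; nearly all actives have a fitted effect of over 70% in size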
Target sequence (P35462 whole entry, looked up): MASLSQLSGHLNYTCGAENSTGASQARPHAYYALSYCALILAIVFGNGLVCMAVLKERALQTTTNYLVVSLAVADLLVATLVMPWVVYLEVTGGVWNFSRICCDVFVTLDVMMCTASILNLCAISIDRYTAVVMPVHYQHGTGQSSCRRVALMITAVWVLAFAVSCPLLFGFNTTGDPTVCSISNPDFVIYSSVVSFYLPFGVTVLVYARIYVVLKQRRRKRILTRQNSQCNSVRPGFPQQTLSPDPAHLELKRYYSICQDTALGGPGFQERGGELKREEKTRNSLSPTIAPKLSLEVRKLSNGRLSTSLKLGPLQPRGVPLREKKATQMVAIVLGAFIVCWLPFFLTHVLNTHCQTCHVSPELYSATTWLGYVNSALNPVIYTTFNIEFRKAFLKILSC
D2 ag-3 = qHTS of D3 Dopamine Receptor Agonist: D2 Dopamine Receptor B-arrestin Agonist Counterscreen; shares compounds with D2 ag-1; 5.9% of 2,300 active; AID 720507, 2013; Potency, µM (doses to about 76.9 µM), inactives show at the highest dose activation, actives largely listed as activators; DiscoveRx PathHunter D2 beta-arrestin, luminescence, 90 min; response scale: percent relative to full dopamine signal; also: potency is read from the fitted curve at half-maximal effect; % of control where 0% means no effect; nearly all actives have a fitted effect of over 70% in size
Numbers without * were called inactive; u = inconclusive; x = no result shown. Compounds with a hit are over-represented: about 2.4% of the library has one in this group of screens. Unless noted, calls follow the shape of the dose curve; as a rule, active = well fitted activation curve with a large enough effect; inconclusive = small, poorly fitted or top-dose-only effect; inactive = flat fitted curve, though single readings scatter.

SMILES	D2 PAM-1	D2 antagonist	D2 ag-1	D2 PAM-2	D2 ag-2	D3 arrestin ag	D2 ag-3
COC(=O)Cc1ccc(NC(=S)N2CCN(c3cccc(O)c3)CC2)cc1	-5.1	23.9	43.6*	-15.5	13.9	28.2µM*	u
COc1ccc(N(C)S(=O)(=O)c2cccc(C(=O)N3CCN(Cc4ccc5c(c4)OCO5)CC3)c2)cc1	-11.6	-3.5	58.4*	-15.5	6.4	2.8%	10.7%
O=C(CCN1CCN(c2ccc(F)cc2)CC1)Nc1ccccc1F	-17.1	65.4*	35.3*	-36.8	1.5	3.6%	-1.2%
CS(=O)(=O)c1ccccc1C(=O)N1CCN(Cc2ccccc2)CC1	-1.2	x	x	x	4.2	-19.4%	26.0%
COc1ccc2c(c1)CC(C(=O)NCCCN1CCN(c3ccccc3F)CC1)CO2 (stereo not drawn)	x	x	x	-25.3	x	x	x
COc1ccc(NC(=O)CN2CCN(c3ccccn3)CC2)cc1Cl	-5.4	-11.8	65.6*	-19.3	8.7	u	13.6%
Cc1ccc(NC(=O)c2ccc(NCCCN3CCC(C)CC3)c([N+](=O)[O-])c2)cc1F	-11.7	5.1	28.8	-17.4	-2.0	-17.2%	9.9%
CC(=O)CSc1nnc(-c2ccc(S(=O)(=O)N3CCOCC3)cc2)n1C	-3.4	x	x	x	0.9	-1.8%	-3.3%
Cc1ccc(CNC(=O)CN(C)S(=O)(=O)c2ccc3c(c2)c(=O)n(C)c(=O)n3C)cc1	x	x	x	1.4	x	x	x
Cc1cc(C)cc(CSc2ccc(S(=O)(=O)N3CCCC3)cn2)c1	0.4	-0.5	1.0	-12.7	-0.1	x	x
CCCCCn1c(=O)[nH]c2cc(C(=O)N3CCN(c4cccc(C)c4)C(C)C3)ccc2c1=O (stereo not drawn)	x	x	0.9	14.6	x	x	x
Cc1cc(NC(=O)CSCC(=O)Nc2cc(Cl)ccc2N2CCN(C)CC2)no1	-10.7	3.7	0.8	4.1	-3.1	-0.1%	-0.4%
Cc1ccc(-c2nnc3ccccc3c2C(=O)Nc2cccc(C(F)(F)F)c2)cc1	x	x	-0.1	1.0	x	x	x
Cc1cccc(C(=O)NCC(=O)N2CC=C(c3ccccc3)CC2)c1	1.1	-0.1	-0.2	-5.1	1.3	-0.7%	-0.9%
COc1ccc(CNCC2COc3ccccc3O2)cc1 (stereo not drawn)	-26.2	139.9*	62.8*	-34.3	-5.9	14.6%	9.5%
CCOC(=O)C1=C(c2ccccc2)NC(SCC(=O)Nc2cccc(C)c2)=C(C#N)C1c1ccco1 (stereo not drawn)	2.1	-5.1	0.3	-19.2	-0.8	x	x
c1ccc(Cn2nnnc2CN2CCN(Cc3ccc4c(c3)OCO4)CC2)cc1	-36.2	4.1	1.0	-0.9	0.0	x	x
CCOc1ccccc1N1CCN(Cc2c(C)n(C)n(-c3ccccc3)c2=O)CC1	-6.8	84.6*	30.7*	-24.6	-3.5	-10.3%	1.3%
Cc1ccc(N2C(=O)c3cccc4c(N5CCN(C)CC5)ccc(c34)C2=O)c2cccnc12	-7.9	5.7	32.0*	-15.0	-3.5	-7.1%	-1.2%
CCn1cc(C(=O)N2CCN(Cc3ccc4c(c3)OCO4)CC2)c(=O)c2ccc(C)nc21	-15.3	13.2	68.0*	-24.4	5.7	3.7%	11.9%
O=C(CN1CCN(c2ccccn2)CC1)Nc1ccccc1F	6.2	56.9*	73.0*	-15.1	9.2	29.2%	28.4%
CN(c1ccc(C(=O)N2CCN(Cc3ccccc3)CC2)cc1)S(=O)(=O)c1ccccc1	9.8	60.7*	66.6*	-23.6	u	2.1%	u
Cc1cc(-c2n[nH]c(=S)n2/N=C/c2sccc2C)n[nH]1	-2.3	-15.0	65.9*	-25.5	-2.1	-16.1%	-11.8%
O=S(=O)(Nc1ccc(-c2ccc(N3CCCC3)nn2)cc1)c1ccc(Br)cc1	x	x	0.0	5.0	x	x	x
COc1cc(NC(=O)c2ccccc2)c(OC)cc1NC(=O)CN1CCN(c2ccccn2)CC1	u	-3.0	1.8	-28.6	7.1	u	u
SMILES	D2 PAM-1	D2 antagonist	D2 ag-1	D2 PAM-2	D2 ag-2	D3 arrestin ag	D2 ag-3
Cc1cc(OCc2cc(C(=O)NC3CCC3)no2)cc(C)c1Cl	-1.7	43.0*	0.3	-1.8	2.1	6.2%	6.6%
CC(=O)c1cccc(NC(=O)CCc2c(C)nc3c(-c4ccc(F)cc4)c(C)nn3c2C)c1	x	x	1.1	8.3	x	x	x
O=C(Nc1cccc(F)c1)c1ccc2oc(=O)n(Cc3ccccc3)c2c1	x	x	2.2	2.3	x	x	x
COc1ccccc1OCc1nnc(-c2ccccc2)o1	x	x	-0.5	-1.0	x	x	x
CCCCN(CC)CCCNC(=O)CN1C(=O)CSc2ccc(S(=O)(=O)N3CCOCC3)cc21	-8.1	-22.1	23.0	-17.9	4.2	-6.3%	2.9%
Cc1ccc(-n2ncc(C(=O)NC3CCCC3)c2C2CCN(C(=O)OC(C)(C)C)CC2)c(C)c1	x	x	-1.1	-3.4	x	x	x
COc1ccccc1NC(=O)CN1CCN(C(=O)c2ccco2)CC1	-20.9	x	x	x	6.8	u	12.9%
O=C(NCCCN1CCN(c2ccccc2F)CC1)C1CCC(=O)N1C1CCCC1 (stereo not drawn)	-4.5	66.4*	72.2*	-17.0	4.2	8.8%	u
CCN(CC)C1=CC2=CC(=C(C#N)C#N)CCC2CC1 (stereo not drawn)	-1.6	75.6*	208.7*	-16.5	2.7	-6.9%	17.3%
CC1=C(C(=O)OC2CCCCC2)C(c2cccnc2)n2nnnc2N1 (stereo not drawn)	-2.2	-4.1	61.0*	-18.8	-0.2	17.7%	11.0%
Cn1c(CCN2CCN(c3ccccn3)CC2)nc2cc(NS(=O)(=O)c3ccccc3)ccc21	-24.8	x	x	x	12.8	u	u
O=C(NCCNS(=O)(=O)c1ccccc1)c1ccc([N+](=O)[O-])cc1	0.8	28.1	57.5*	-22.4	-1.4	0.4%	3.1%
NC(=NC(=O)c1ccc(Cl)cc1)N1N=CCC1c1ccccc1 (stereo not drawn)	1.6	22.9	49.7*	-5.6	-3.6	-2.3%	4.6%
COc1cc(OC)cc(-c2c(-c3cccs3)c3cc(-c4ccc(N(C)C)nc4)ccc3n2C)c1	-3.3	2.8	-0.4	19.8	-3.7	1.7%	14.0%
COc1cccc2c1cc1c(=O)n(CC(=O)N3CCCCCC3)nc(C)n12	7.7	10.7	42.9*	-11.8	13.9	u	u

Assay outcomes: PubChem, National Center for Advancing Translational Sciences (NCATS)
